SRC3 inh: inhibitors of human steroid receptor coactivator 3 (SRC3); 360,000 tested, 0.17% active; inhibition, % at 3.6 µM; HEK293 GAL4-SRC3 luciferase reporter, luminescence;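 active = inhibition above a per-campaign cutoff, the mean of all compounds plus 3 SD, cut at about 60% in these data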;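 note: 0% = DMSO-treated cells and 100% = gossypol-treated cells at 36 µM; higher means less SRC3-driven luciferase light from the GAL4 reporter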
SRC1 inh: human NCOA1 inhibition. Q15788. HEK293 GAL4-SRC1 luciferase reporter, luminescence. inhibition, % at 3.6 µM. 360,000 tested, 0.12% active. AID 588354;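 active = inhibition above the campaign mean plus 3 SD, with each screening campaign given its own cutoff, cut at about 60% in these data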;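 note: 0% = DMSO treated cells and 100% = gossypol at 36 µM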
LRH-1 inv ag: inverse agonists of human LRH-1 (NR5A2); O00482; HEK293T StAR-luciferase reporter, LRH-1 transfected, 24 h; inhibition, % at 3.6 µM; 360,000 tested, 0.13% active; AID 602396;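 active = inhibition above the mean inhibition of all tested compounds plus 3 SD, cut at about 73% in these data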;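 note: 0% = DMSO wells and 100% = reporter-only cells lacking LRH-1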
COUP-TFII inh: blocks human COUP-TFII nuclear receptor; P24468; HEK293T NGFI-A luciferase reporter, luminescence; inhibition, % at 8.6 µM; 370,000 tested, 0.7% active; AID 686940;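 active = inhibition above a per-plate cutoff, mean inhibition of test wells between control levels plus 3 SD, cut at about 38% in these data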;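 note: cells cotransfected with COUP-TFII expression vector driving the NGFI-A reporter; 0% = median of COUP-TF2 test wells and 100% = reporter-only cells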
SRC2 inh: inhibits human steroid receptor coactivator 2; HEK293 GAL4-SRC2 luciferase reporter, luminescence; inhibition, % at 9 µM; 370,000 tested, 0.17% active;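 active = inhibition above the mean inhibition of all tested compounds plus 3 SD, set per campaign, cut at about 52% in these data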;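 note: 0% = DMSO treated cells and 100% = cells given Gossypol at 36 µM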
Gli-Sufu antag: Gli-Sufu pathway antagonism; Sufu-KO-LIGHT fibroblasts, Gli luciferase reporter luminescence; inhibition, % at 5 µM; 340,000 tested, 0.74% active;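 active = inhibition above about 55%, limit read from the data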;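 note: 0% = DMSO-treated cells and 100% = wells with medium but no cells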
Gli antag conf: Gli-SUFU antagonism confirmation, single concentration | shares compounds with Gli-Sufu antag | Sufu-KO-LIGHT cells, Gli luciferase reporter, luminescence | inhibition, % at 5 µM | 2,500 tested, 40% active;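 active = mean inhibition at 5 µM reaching about 45%, limit read from the data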;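 note: plate controls were DMSO-treated cells for no effect and wells lacking cells for full effect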
Gli cytotox: cytotoxicity counter-screen for Gli-SUFU antagonists; shares compounds with Gli-Sufu antag; Sufu-KO-LIGHT cells cytotoxicity, ATP luminescence; cytotoxicity, % at 5 µM; 2,500 tested, 32% active;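 active = mean cytotoxicity at 5 µM above about 25%, limit read from the data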;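 note: cells exposed to compound overnight for roughly 16 to 18 hours; plate controls were DMSO wells with cells for no effect and medium without cells for full effect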
Wnt3a cs: Wnt3a reporter inhibition counter-screen; inhibition, % at 6.25 µM; Wnt-LIGHT cells, Wnt3a-driven luciferase reporter, luminescence; 2,500 tested, 20% active; shares compounds with Gli-Sufu antag; AID 651995;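 active = mean inhibition above about 25%, limit read from the data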
An asterisk follows results filed as active; · = not tested or not shown. Hits are enriched below; roughly 1.3% of the tested compounds scored in any of these assays.

SMILES	SRC3 inh	SRC1 inh	LRH-1 inv ag	COUP-TFII inh	SRC2 inh	Gli-Sufu antag	Gli antag conf	Gli cytotox	Wnt3a cs
Cc1ccccc1NC(=O)c1onc2c1CCCC2	-97.6	-77.2	-137.3	-38.5	-40.1	56.4*	-93.3	12.0	-81.6
COc1ccc(C2CC(c3cccs3)=NN2C(=O)CSc2nc(=O)n3ccccc3n2)cc1 (stereo unspecified)	-19.3	-18.2	-32.5	0.5	-37.7	80.0*	28.5	25.9*	66.5*
CCn1c(SCC(=O)Nc2ccc(S(=O)(=O)Nc3cc(C)nc(C)n3)cc2)nc2sc(C)c(C)c2c1=O	·	·	·	0.3	-6.9	·	·	·	·
Cc1cccc(N2CN(Cc3cccnc3)CNC2=S)c1C	1.9	-4.2	6.2	-2.9	0.4	55.3*	28.6	-4.2	-5.5
Cc1ccc(C2CC(c3cccs3)=NN2C(=O)CSc2nc(=O)n3cc(C)ccc3n2)cc1 (stereo unspecified)	9.7	-3.0	8.1	14.2	2.7	2.3	·	·	·
COCCSc1nc2c(c(=O)[nH]c(=O)n2C)n1CCCc1ccccc1	7.9	2.5	2.8	-32.5	-4.3	51.7	8.8	3.3	-31.9
O=C(Cn1cc(C(=O)c2ccco2)c2ccccc21)Nc1ccccc1F	8.3	19.1	-5.5	-1.8	6.3	60.3*	72.7*	25.0	12.5
Cc1ccc(NC(=O)CCC(=O)c2ccccc2)cc1	-6.1	-2.3	27.3	-8.6	-10.8	-0.6	·	·	·
CCOC(=O)N1CCN(c2ncnc3c2[nH]c2ccc(OC)cc23)CC1	-4.3	9.4	33.9	-7.3	-12.5	44.8	·	·	·
O=C(Nc1ccncc1)Nc1ccc(F)cc1F	-4.6	-16.9	0.8	-5.0	-25.3	13.5	·	·	·
O=[N+]([O-])c1ccc(O)c(-c2nc(-c3ccccc3)c(-c3cccs3)[nH]2)c1	-2.8	5.6	-19.5	13.8	-4.5	51.6	70.2*	10.6	66.7*
Cc1ccc(S(=O)(=O)CC2CSc3nc(N)cc(=O)n32)cc1 (stereo unspecified)	-5.4	-12.7	-1.8	-8.0	2.7	7.7	·	·	·
N=c1c(C(=O)NC2CCCC2)cc2c(=O)n3ccccc3nc2n1CC1CCCO1 (stereo unspecified)	-3.6	7.7	8.8	-17.1	-15.0	4.0	·	·	·
O=C1CC(N2CCCN(Cc3ccccc3)CC2)=NC(=O)N1c1ccc(Br)cc1	·	·	·	-7.3	3.3	·	·	·	·
CCOC(=O)c1ccccc1NC(=O)Nc1ccc(OC)c(OC)c1	-6.2	-5.0	32.5	4.4	-1.2	61.5*	17.1	12.6	2.6
Cc1ccn(CCSCC(=O)O)n1	9.6	-50.4	16.6	-0.6	18.2	53.4	13.1	12.5	-7.4
COc1ccc(N(C(C)C(=O)N2CCCC2)S(C)(=O)=O)cc1 (stereo unspecified)	-11.8	5.3	-0.4	-7.6	10.8	3.0	·	·	·
CCOC(=O)C(=CNc1cc(Cl)c(-c2ccco2)c(Cl)c1)C(=O)OCC	5.5	-12.4	7.2	16.0	20.1	60.0*	13.3	7.3	-12.4
CN[C@H]1CCc2cc(OC)c(OC)c(OC)c2-c2ccc(N(C)CC(OC)OC)c(=O)cc21	-7.3	-8.9	10.3	-42.4	1.0	4.5	·	·	·
CC(=Nc1ccc(C)cc1)c1sc2ccccc2c1O	-49.2	-90.5	-125.3	-67.2	-42.2	60.7*	-83.6	54.5*	27.6*
CCN(CC)C(=O)CC[C@@H]1CC[C@]2(CCCN(S(C)(=O)=O)C2)O1	·	·	·	-8.0	-0.3	·	·	·	·
O=C(CNS(=O)(=O)c1ccc(Cl)s1)N1CCN(c2ccccn2)CC1	·	·	·	20.7	8.4	·	·	·	·
Cc1ccc(C)c(NC(=O)C2CCN(S(=O)(=O)c3ccc4c(c3)NC(=O)CO4)CC2)c1	11.5	14.4	0.0	-2.6	6.7	60.4*	17.9	10.6	-31.6
CCOC(=O)C1=CN(Cc2ccco2)S(=O)(=O)N(CC)C1c1ccccc1 (stereo unspecified)	8.8	1.9	3.6	10.6	-6.2	52.5	12.2	3.4	-9.9
CC(=O)Nc1ccc(NC(=O)Nc2ccccc2C)cc1	-14.2	-13.2	-15.8	-18.4	-23.3	75.6*	26.5	-2.2	-43.8
